According to PubChem BioAssay (NCI):
About 83,000 compounds went through this panel and 20% of them were active in at least one assay; those are over-represented in the sample as a whole.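 Compound tested at a single concentration for 48 hours in 96-well plates; a percent growth value below 10 was scored as active.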 Unmarked numbers belong to inactive results. Active and inactive are the calls of the source.

The molecules below were run on A498 renal (assay: NCI-60 one-dose screen, 48 h (100 = growth as untreated, 0 = no growth, -100 = all killed)). Settings: 10 µM unless noted.

Row | SMILES | growth
1 | O=c1ccn(-c2ncnc3nc[nH]c23)cc1 | 87.6%
2 | CCN(CC)c1ccc(CNc2ccnc3ccccc23)cc1 | 48.2%
3 | COc1ccc(CN2CCc3c(Sc4ccccc4)nc(N)nc3C2=O)c(OC)c1 | 66%
4 | COc1ccc(/C=C\c2cc(OC)c(OC)c(OC)c2)cc1OC(=O)c1cccc(Cn2cc(CCOC(=O)c3cccc(Cn4nnc5c4C(=O)c4ccccc4C5=O)c3)nn2)c1 | -4.1% (active)
5 | CCCCN(CCCC)C(=O)CC | 97.7%
6 | O=C1Nc2ccc3c(c2/C1=C\c1cc2c(cc1Br)OCO2)OCO3 | 19.1%
7 | O=C1/C(=C/c2ccccc2)CN(C(=O)CCN2CCC(=NO)CC2)C/C1=C\c1ccccc1 | 80%
8 | COc1ccc2c(c1)[nH]c(=O)c1c3cc(OC)ccc3cn21 | 51.7%
9 | COc1ccc(Nc2nc(N)nc3c2CCN(Cc2ccc(OC)cc2OC)C3=O)cc1 | 76.8%
10 | Cn1ccc(=O)c(S(N)(=O)=O)c1 | 107%
11 | Cc1cc(N/N=C/c2nc(-c3ccccc3)oc2C)c2cc(Br)ccc2n1 | 66.1%
12 | Cc1nn(-c2ccc([N+](=O)[O-])cc2)c2ncnc(NCCc3ccccc3)c12 | 81.7%
13 | CCN(CC)CCC(CNc1ccnc2cc(Cl)ccc12)c1ccc(Cl)cc1 (stereo not drawn) | 0.939% (active)
14 | OC(c1cc2cc(Br)ccc2c2cc(Br)ccc12)C1CCCCN1 (stereo not drawn) | 24%
15 | C=C1CCC2C3(C)COC(c4c(OC)cccc4OC)OC3CCC2(C)C1C/C=C1/C(=O)OCC1O (stereo not drawn) | 102%
16 | COC(=O)c1cc2cc(-c3ccc(OC)cc3)cnc2[nH]1 | 28.1%
17 | Cc1ccc(S(=O)(=O)n2cc(C(=O)C(=O)N3CCOCC3)c3ccccc32)cc1 | 118%
18 | COc1ccc(-c2nc(/C=N/Nc3cc(C)nc4ccc(Cl)cc34)c(C)o2)cc1 | 73%
19 | O=C1c2ccccc2-c2ccccc2C1(Cl)Cl | 101%
20 | COc1ccc(-c2cn(-c3cccc(C(=O)/C=C/c4cc(OC)c(OC)c(OC)c4)c3)c(=O)[nH]2)cc1OC | 90.3%

Row | SMILES | growth
21 | CCCCCCCCCCCCNC(=O)[C@H]1CSC(c2ccsc2)N1 (stereo partly drawn) | 106%
22 | COc1cc(C2NN=C3c4ccccc4CCC32)cc(OC)c1OC (stereo not drawn) | 89.6%
23 | O=C(N/N=C/C=C\c1ccccc1)C(=O)N/N=C/C=C/c1ccccc1 | 127%
24 | CN1CCN(Cc2ccc(NC(=O)c3cncc(C#Cc4cnc(N)c5ccncc45)c3)cc2C(F)(F)F)CC1 | -22.7% (active)
25 | N=C(N)c1ccc(-c2ccc(-c3ccc4ccccc4c3)s2)cc1 | 91.3%
26 | COc1cc(/C=C/C(=O)c2cccc(-n3cc(-c4cc(OC)c(OC)c(OC)c4)[nH]c3=O)c2)cc(OC)c1OC | 76.4%
27 | N=C(N)c1ccc(-c2ccc(-c3ccc(-c4cccs4)s3)s2)cc1 | 20.6%
28 | COc1ccc(-c2ccc(-c3ccc(C(=N)N)s3)s2)cc1Cl | 65.3%
29 | O=c1[nH]c2ccc(Br)cc2c2c1C(c1ccc(Cl)cc1)c1c(ncn3nc(-c4ccco4)nc13)O2 (stereo not drawn) | 59.6%
30 | N=C(N)c1ccc(-c2cc(Cl)cc(Cl)c2)cn1 | 73.1%
31 | Cc1nc2ncccc2nc1Nc1ccc(S(=O)(=O)Nc2cncs2)cc1 | 118%
32 | Cc1cc(N/N=C/c2nc(-c3ccccc3)oc2C)c2cc(Cl)ccc2n1 | 68.4%
33 | Cc1nc2ncccc2nc1Nc1ccc(S(=O)(=O)Nc2ccccn2)cc1 | 104%
34 | NC(=S)N/N=C1\CCCC(C(F)(F)F)C1 (stereo not drawn) | 128%
35 | Oc1ccc2cc(Br)ccc2c1-c1c(O)ccc2cc(Br)ccc12 | 72%
36 | CCC(=O)Oc1ccc(/C(=C(/C)Cc2cccc(OC)c2)c2ccc(OCCN(C)C)cc2)cc1 | 84.4%
37 | COC1=C(OC)C(=O)C(CCCCCCCCCC[P+](c2ccccc2)(c2ccccc2)c2ccccc2)=C(C)C1=O | -44.1% (active)
38 | O=C(CN1CCN(c2cc3c(cc2F)c(=O)c(C(=O)N/N=C/c2ccccc2O)cn3C2CC2)CC1)N/N=C\c1ccccc1O | 86.1%
39 | COc1ccc(-c2ccc(-c3ccc(C(=N)N)cn3)s2)cc1OC | 78.5%

The molecules below were run on CCRF-CEM leukemia in the same assay as above. Settings: 10 µM unless noted.

Row | SMILES | growth
40 | O=c1ccn(-c2ncnc3nc[nH]c23)cc1 | 89.7%
41 | CCN(CC)c1ccc(CNc2ccnc3ccccc23)cc1 | 53.3%
42 | COc1ccc(CN2CCc3c(Sc4ccccc4)nc(N)nc3C2=O)c(OC)c1 | 46.7%
43 | COc1ccc(/C=C\c2cc(OC)c(OC)c(OC)c2)cc1OC(=O)c1cccc(Cn2cc(CCOC(=O)c3cccc(Cn4nnc5c4C(=O)c4ccccc4C5=O)c3)nn2)c1 | 8.91% (active)
44 | CCCCN(CCCC)C(=O)CC | 96.8%
45 | O=C1Nc2ccc3c(c2/C1=C\c1cc2c(cc1Br)OCO2)OCO3 | 10% (active)
46 | O=C1/C(=C/c2ccccc2)CN(C(=O)CCN2CCC(=NO)CC2)C/C1=C\c1ccccc1 | -2.62% (active)
47 | COc1ccc2c(c1)[nH]c(=O)c1c3cc(OC)ccc3cn21 | -58.8% (active)
48 | COc1ccc(Nc2nc(N)nc3c2CCN(Cc2ccc(OC)cc2OC)C3=O)cc1 | 86.1%
49 | Cn1ccc(=O)c(S(N)(=O)=O)c1 | 99.9%
50 | Cc1cc(N/N=C/c2nc(-c3ccccc3)oc2C)c2cc(Br)ccc2n1 | 27.7%
51 | Cc1nn(-c2ccc([N+](=O)[O-])cc2)c2ncnc(NCCc3ccccc3)c12 | 100%
52 | CCN(CC)CCC(CNc1ccnc2cc(Cl)ccc12)c1ccc(Cl)cc1 (stereo not drawn) | 3.11% (active)
53 | OC(c1cc2cc(Br)ccc2c2cc(Br)ccc12)C1CCCCN1 (stereo not drawn) | -57.4% (active)
54 | C=C1CCC2C3(C)COC(c4c(OC)cccc4OC)OC3CCC2(C)C1C/C=C1/C(=O)OCC1O (stereo not drawn) | -33.1% (active)
55 | COC(=O)c1cc2cc(-c3ccc(OC)cc3)cnc2[nH]1 | 22.3%
56 | Cc1ccc(S(=O)(=O)n2cc(C(=O)C(=O)N3CCOCC3)c3ccccc32)cc1 | 93.6%
57 | COc1ccc(-c2nc(/C=N/Nc3cc(C)nc4ccc(Cl)cc34)c(C)o2)cc1 | -54.3% (active)
58 | O=C1c2ccccc2-c2ccccc2C1(Cl)Cl | 11.2%
59 | COc1ccc(-c2cn(-c3cccc(C(=O)/C=C/c4cc(OC)c(OC)c(OC)c4)c3)c(=O)[nH]2)cc1OC | 34.3%

Row | SMILES | growth
60 | CCCCCCCCCCCCNC(=O)[C@H]1CSC(c2ccsc2)N1 (stereo partly drawn) | -43.2% (active)
61 | COc1cc(C2NN=C3c4ccccc4CCC32)cc(OC)c1OC (stereo not drawn) | 1.98% (active)
62 | O=C(N/N=C/C=C\c1ccccc1)C(=O)N/N=C/C=C/c1ccccc1 | 108%
63 | CN1CCN(Cc2ccc(NC(=O)c3cncc(C#Cc4cnc(N)c5ccncc45)c3)cc2C(F)(F)F)CC1 | 14.2%
64 | N=C(N)c1ccc(-c2ccc(-c3ccc4ccccc4c3)s2)cc1 | 64.1%
65 | COc1cc(/C=C/C(=O)c2cccc(-n3cc(-c4cc(OC)c(OC)c(OC)c4)[nH]c3=O)c2)cc(OC)c1OC | -1.54% (active)
66 | N=C(N)c1ccc(-c2ccc(-c3ccc(-c4cccs4)s3)s2)cc1 | -47.8% (active)
67 | COc1ccc(-c2ccc(-c3ccc(C(=N)N)s3)s2)cc1Cl | -31.2% (active)
68 | O=c1[nH]c2ccc(Br)cc2c2c1C(c1ccc(Cl)cc1)c1c(ncn3nc(-c4ccco4)nc13)O2 (stereo not drawn) | 73.9%
69 | N=C(N)c1ccc(-c2cc(Cl)cc(Cl)c2)cn1 | 8.61% (active)
70 | Cc1nc2ncccc2nc1Nc1ccc(S(=O)(=O)Nc2cncs2)cc1 | 100%
71 | Cc1cc(N/N=C/c2nc(-c3ccccc3)oc2C)c2cc(Cl)ccc2n1 | -34.6% (active)
72 | Cc1nc2ncccc2nc1Nc1ccc(S(=O)(=O)Nc2ccccn2)cc1 | 107%
73 | NC(=S)N/N=C1\CCCC(C(F)(F)F)C1 (stereo not drawn) | 45.5%
74 | Oc1ccc2cc(Br)ccc2c1-c1c(O)ccc2cc(Br)ccc12 | 45%
75 | CCC(=O)Oc1ccc(/C(=C(/C)Cc2cccc(OC)c2)c2ccc(OCCN(C)C)cc2)cc1 | 42.8%
76 | COC1=C(OC)C(=O)C(CCCCCCCCCC[P+](c2ccccc2)(c2ccccc2)c2ccccc2)=C(C)C1=O | -6.4% (active)
77 | O=C(CN1CCN(c2cc3c(cc2F)c(=O)c(C(=O)N/N=C/c2ccccc2O)cn3C2CC2)CC1)N/N=C\c1ccccc1O | 8.24% (active)
78 | COc1ccc(-c2ccc(-c3ccc(C(=N)N)cn3)s2)cc1OC | 97.6%
